Structures can show the parent of a compound that is named as a salt.
What follows are molecules tested on hN + hpA co-culture (H1 iNGN2 human neurons + human primary astrocytes) (assay: presynaptic density (SYNAPSIN1 puncta per MAP2 neurite area), Z-score vs DMSO controls; higher = more presynaptic puncta (synapse-promoting)). Conditions: 3 µM; 72 h.
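Also: immunostained co-cultures imaged by high-content microscopy, Z-score per plate against mean and SD of 0.1% DMSO wells, compounds added on differentiation day 18, analysed day 21.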

Row | Compound | presynaptic density (Z-score)
1 | Cc1ccc2nc(NC(=O)CSc3nc4c(c(=O)n3-c3ccccc3)SCC4)sc2c1 | -0.234
2 | O=C(NCCN1CCOCC1)c1ccc(Cl)cc1 | 0.253
3 | O=C(O)c1cccc(-c2noc(-c3ccccc3F)n2)c1 [Ataluren (PTC124)] | -0.0102
4 | COc1cc2nc(N3CCN(C(=O)C4COc5ccccc5O4)CC3)nc(N)c2cc1OC (centres undefined) [Doxazosin mesylate] | 0.0192
5 | C[C@@H](NCCCc1cccc(C(F)(F)F)c1)c1cccc2ccccc12 [Cinacalcet HCl] | -1.05
6 | CC(C)NCC(O)COc1ccc(COCCOC(C)C)cc1 (racemic) | -0.749
7 | NCc1c[nH]c(=S)n1C1CCc2c(F)cc(F)cc2C1 [(R)-Nepicastat HCl] | 0.738
8 | COc1cc2c(N3CCN(C(=O)Nc4ccc(OC(C)C)cc4)CC3)ncnc2cc1OCCCN1CCCCC1 | -0.158
9 | O=C(Nc1cccc(Cl)c1)c1ccccn1 | 0.851
10 | Cc1ccc(S(=O)(=O)n2c(N)nc3ccccc32)cc1 [ML130 (Nodinitib-1)] | 0.396
11 | COC1CC2CCC(C)C(O)(O2)C(=O)C(=O)N2CCCCC2C(=O)OC(C(C)CC2CCC(OP(C)(C)=O)C(OC)C2)CC(=O)C(C)C=C(C)C(O)C(OC)C(=O)C(C)CC(C)C=CC=CC=C1C (centres undefined) [Ridaforolimus (Deforolimus] | 0.509
12 | CCOC(=O)C1=C(COCCN)NC(C)=C(C(=O)OC)C1c1ccccc1Cl (centres undefined) | -1.97
13 | NS(=O)(=O)c1ccc(NC(=O)Nc2ccc(F)cc2)cc1 | 0.585
14 | CC[C@@H]1C(=O)N(C)c2cnc(Nc3ccc(C(=O)NC4CCN(C)CC4)cc3OC)nc2N1C1CCCC1 | -2.32
15 | C[S+]([O-])c1ccc(-c2nc(-c3ccc(F)cc3)c(-c3ccncc3)[nH]2)cc1 (centres undefined) | -1.11
16 | CCCCCCCCc1ccc(CCC(N)(CO)CO)cc1 [Fingolimod (FTY720) HCl] | 0.342
17 | Cc1[nH]c(/C=C2\C(=O)Nc3ccc(S(=O)(=O)Cc4c(Cl)cccc4Cl)cc32)c(C)c1C(=O)N1CCC[C@@H]1CN1CCCC1 | -4.53
18 | O=C1NC(=O)/C(=C/c2ccc(-c3ccc(F)cc3O)o2)S1 | 0.652
19 | CC(C)c1noc(N2CCC(COc3ccc(-c4ccc(S(C)(=O)=O)cc4)nc3)CC2)n1 | 0.0886
20 | COc1cc(N2CCC(N(C)C)CC2)ccc1Nc1ncc(Cl)c(Nc2ccccc2P(C)(C)=O)n1 | 0.449

Row | Compound | presynaptic density (Z-score)
21 | CC(C)[C@H](O)C(=O)N[C@@H](C)C(=O)N[C@@H]1C(=O)N(C)CCc2ccccc21 | -0.185
22 | CC(=O)O[C@]1(C(C)=O)CC[C@H]2[C@@H]3C=C(Cl)C4=CC(=O)[C@@H]5C[C@@H]5[C@]4(C)[C@H]3CC[C@@]21C [Cyproterone acetate] | -0.989
23 | CC(C)CCN1c2nc(Nc3cc(F)c(O)c(F)c3)ncc2N(C)C(=O)C1C (centres undefined) | 2.11
24 | c1ccc(NCc2ccc(CNc3ccccn3)cc2)nc1 | -0.658
25 | O=c1oc2cc(O)ccc2s1 | -0.113
26 | O=C(NC[C@H]1CN(c2ccc(N3CCOCC3=O)cc2)C(=O)O1)c1ccc(Cl)s1 [Rivaroxaban] | -0.11
27 | N#CC(=C(N)Sc1ccccc1N)C(C#N)=C(N)Sc1ccccc1N [1,4-Diamino-2,3-dicyano-1,4-bis[2-aminophenylthio]butadiene] | -0.048
28 | CC(C)(C)Cn1c(N)nc2ccc(-c3[nH]c(C(C)(C)C)nc3-c3ccc(F)cc3)nc21 | 0.191
29 | CCC(=O)NCC[C@@H]1CCc2ccc3c(c21)CCO3 | -1.53
30 | O=C(Nc1cc(C(F)(F)F)cc(C(F)(F)F)c1)c1cc(Cl)ccc1O | -3.05
31 | CCO[C@@H]1OC(=O)C[C@@H]1NC(=O)[C@@H]1CCCN1C(=O)[C@@H](NC(=O)c1ccc(N)c(Cl)c1)C(C)(C)C | -1.02
32 | S=C=Nc1cccc(NC(=S)NCCCCNC(=S)Nc2cccc(N=C=S)c2)c1 | 0.95
33 | Nc1cccc(-c2cc3c(Oc4cccc(O)c4)ncnc3[nH]2)c1 | 0.148
34 | COc1cccc(-c2cc(F)ccc2C2Cc3nc(N)nc(C)c3C(=O)N2)n1 (centres undefined) | 2.18
35 | CC(C)(C)c1cc(/C=C(\C#N)C(N)=S)cc(C(C)(C)C)c1O [Tyrphostin AG 879] | -0.121
36 | OC(CC1c2ccccc2-c2cncn21)C1CCCCC1 (centres undefined) | 0.156
37 | COc1cc2c(cc1-c1c(C)noc1C)ncc1[nH]c(=O)n([C@H](C)c3ccccn3)c12 [I-BET 151 hydrochloride] | 3.55
38 | NC(=O)C1CCCc2c1[nH]c1ccc(Cl)cc21 (centres undefined) [6-Chloro-2,3,4,9-tetrahydro-1H-carbazole-1-carboxamide] | 0.159
39 | Nc1nc(N)c2nc(-c3cccc(O)c3)c(-c3cccc(O)c3)nc2n1 | 1.05

Source: the supplement of paper PMC10121225
